The results in this text go back to PMC7862700, “An all-to-all approach to the identification of sequence-specific readers for epigenetic DNA modifications on cytosine”.

Common to all, as to assay: DAPPL (digital affinity profiling via proximity ligation, sequencing); 10 mM Tris-HCl pH 7.5, 50 mM NaCl, 1 mM DTT, 4% glycerol, room temperature, 30 min; GST-TFs on glutathione beads, 16-mer random dsDNA library, 0.1% formaldehyde crosslink after washing; high values mean tight binding
In one assay the target is T1, FEV (Homo sapiens, UniProt Q99581 1-238).
T1 sequence: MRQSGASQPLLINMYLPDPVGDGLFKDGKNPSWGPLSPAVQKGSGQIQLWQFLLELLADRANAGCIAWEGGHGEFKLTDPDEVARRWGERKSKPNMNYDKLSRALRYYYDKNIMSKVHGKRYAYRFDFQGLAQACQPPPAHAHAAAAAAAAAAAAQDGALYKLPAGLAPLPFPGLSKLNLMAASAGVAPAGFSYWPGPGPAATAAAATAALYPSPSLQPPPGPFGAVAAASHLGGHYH
As to conditions: protein: recombinant; tags: N-terminal GST; dsDNA, one strand shown. The method, boiled down: (§1)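 After expression in yeast as GST fusions, human transcription factors were bound to glutathione beads, DNA-barcoded and mixed with a tag-only sample. The pools were incubated with 200 nmole of a 16-mer random double-stranded DNA library in Tris/NaCl/DTT/glycerol buffer (30 min, room temperature), washed and crosslinked with 0.1% formaldehyde. Proximity ligation with BsaI/T4 ligase ran for 1 h at 37 °C, before PCR amplification and sequencing on an Illumina NextSeq500. Binding signal is a hexamer's read frequency for a factor divided by its frequency for the tag-only sample.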

For a further assay, the target named is ETV5 (Homo sapiens, UniProt P41161 1-510). The conditions noted are these: protein: recombinant; tags: N-terminal GST; dsDNA, one strand shown. The method, boiled down: as §1
The target in the next assay is HSF1 (Homo sapiens, UniProt Q00613 1-529). As to conditions: protein: recombinant; tags: N-terminal GST; chain copies: 3; dsDNA, one strand shown. The method, boiled down: as §1
The target of a further assay is T2, SPIC (Homo sapiens, UniProt Q8N5J4 1-248).
T2 sequence: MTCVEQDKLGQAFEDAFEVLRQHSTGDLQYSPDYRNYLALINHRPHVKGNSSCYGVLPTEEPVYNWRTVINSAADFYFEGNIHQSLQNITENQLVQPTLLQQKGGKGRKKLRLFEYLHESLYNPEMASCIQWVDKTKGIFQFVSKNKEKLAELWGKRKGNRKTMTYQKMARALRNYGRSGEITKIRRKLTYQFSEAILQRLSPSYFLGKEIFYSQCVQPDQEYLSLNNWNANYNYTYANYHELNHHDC
The conditions noted are these: protein: recombinant; tags: N-terminal GST; dsDNA, one strand shown. The method, boiled down: as §1

The target in a further assay is ELF4 (Homo sapiens, UniProt Q99607 1-663). The conditions noted are these: protein: recombinant; tags: N-terminal GST; dsDNA, one strand shown. The method, boiled down: as §1
The target in a further assay is T3, ELK4 (Homo sapiens, UniProt P28324-2 1-405).
T3 sequence: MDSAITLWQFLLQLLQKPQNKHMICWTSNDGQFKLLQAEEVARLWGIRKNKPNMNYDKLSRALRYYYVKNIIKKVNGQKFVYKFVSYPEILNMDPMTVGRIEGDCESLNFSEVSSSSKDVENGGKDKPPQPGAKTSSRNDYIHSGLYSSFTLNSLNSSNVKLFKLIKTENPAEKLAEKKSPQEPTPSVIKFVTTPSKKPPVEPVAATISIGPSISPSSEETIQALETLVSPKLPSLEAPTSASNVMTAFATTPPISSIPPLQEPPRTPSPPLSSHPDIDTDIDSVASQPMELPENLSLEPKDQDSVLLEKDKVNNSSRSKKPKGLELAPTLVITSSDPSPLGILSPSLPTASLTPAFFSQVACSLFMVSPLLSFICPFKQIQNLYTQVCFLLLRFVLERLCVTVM
As to conditions: protein: recombinant; tags: N-terminal GST; dsDNA, one strand shown. The method, boiled down: as §1

For a further assay, the target named is T4, ETV2 (Homo sapiens, UniProt O00321 1-342).
T4 sequence: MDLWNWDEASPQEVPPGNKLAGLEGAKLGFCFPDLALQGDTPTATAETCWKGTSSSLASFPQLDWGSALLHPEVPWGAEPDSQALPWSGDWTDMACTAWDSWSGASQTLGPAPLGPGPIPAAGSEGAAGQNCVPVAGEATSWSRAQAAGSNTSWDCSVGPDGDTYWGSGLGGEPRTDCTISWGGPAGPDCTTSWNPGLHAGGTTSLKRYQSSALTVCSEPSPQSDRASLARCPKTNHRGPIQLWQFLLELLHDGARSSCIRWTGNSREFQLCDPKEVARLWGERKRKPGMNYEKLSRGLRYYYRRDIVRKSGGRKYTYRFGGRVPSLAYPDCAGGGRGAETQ
As to conditions: protein: recombinant; tags: N-terminal GST; dsDNA, one strand shown. The method, boiled down:
as §1

A further assay addresses T5, ELF3 (Homo sapiens, UniProt P78545 1-371).
T5 sequence: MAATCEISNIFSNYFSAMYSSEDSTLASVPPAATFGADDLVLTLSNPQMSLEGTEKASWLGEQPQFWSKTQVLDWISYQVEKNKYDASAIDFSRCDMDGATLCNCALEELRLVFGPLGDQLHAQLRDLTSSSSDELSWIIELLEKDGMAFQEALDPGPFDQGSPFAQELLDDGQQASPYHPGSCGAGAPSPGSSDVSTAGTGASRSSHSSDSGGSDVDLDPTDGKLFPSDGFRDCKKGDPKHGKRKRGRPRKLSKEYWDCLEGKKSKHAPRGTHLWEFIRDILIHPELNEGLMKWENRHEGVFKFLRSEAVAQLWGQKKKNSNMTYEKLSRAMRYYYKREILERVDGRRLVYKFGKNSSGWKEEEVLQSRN
As to conditions: protein: recombinant; tags: N-terminal GST; dsDNA, one strand shown. The method, boiled down:
as §1

The next assay concerns the target CRX (Homo sapiens, UniProt O43186 1-299). As to conditions: protein: recombinant; tags: N-terminal GST; dsDNA, one strand shown. The method, boiled down:
as §1

The target in a further assay is ETV1 (Homo sapiens, UniProt P50549 1-477). As to conditions: protein: recombinant; tags: N-terminal GST; dsDNA, one strand shown. The method, boiled down:
as §1

A further assay has as its target T6, ERF (Homo sapiens, UniProt P50548 1-548).
T6 sequence: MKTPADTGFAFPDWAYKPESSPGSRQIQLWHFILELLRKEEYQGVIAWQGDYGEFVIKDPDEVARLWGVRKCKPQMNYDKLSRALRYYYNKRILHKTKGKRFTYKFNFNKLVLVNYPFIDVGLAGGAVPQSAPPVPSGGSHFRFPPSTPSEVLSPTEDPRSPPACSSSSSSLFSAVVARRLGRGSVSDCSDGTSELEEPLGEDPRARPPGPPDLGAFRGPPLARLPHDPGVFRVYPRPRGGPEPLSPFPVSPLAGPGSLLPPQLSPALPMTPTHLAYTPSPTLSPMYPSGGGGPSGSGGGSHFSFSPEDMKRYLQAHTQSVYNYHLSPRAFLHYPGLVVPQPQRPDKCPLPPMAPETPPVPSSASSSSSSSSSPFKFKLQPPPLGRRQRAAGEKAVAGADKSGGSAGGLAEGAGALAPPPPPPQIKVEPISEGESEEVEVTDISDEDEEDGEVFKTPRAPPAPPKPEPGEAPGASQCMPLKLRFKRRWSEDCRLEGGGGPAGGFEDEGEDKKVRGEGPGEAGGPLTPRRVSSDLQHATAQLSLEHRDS
As to conditions: protein: recombinant; tags: N-terminal GST; dsDNA, one strand shown. The method, boiled down:
as §1

In the next assay the target is T7, ETV3L (Homo sapiens, UniProt Q6ZN32 1-361).
T7 sequence: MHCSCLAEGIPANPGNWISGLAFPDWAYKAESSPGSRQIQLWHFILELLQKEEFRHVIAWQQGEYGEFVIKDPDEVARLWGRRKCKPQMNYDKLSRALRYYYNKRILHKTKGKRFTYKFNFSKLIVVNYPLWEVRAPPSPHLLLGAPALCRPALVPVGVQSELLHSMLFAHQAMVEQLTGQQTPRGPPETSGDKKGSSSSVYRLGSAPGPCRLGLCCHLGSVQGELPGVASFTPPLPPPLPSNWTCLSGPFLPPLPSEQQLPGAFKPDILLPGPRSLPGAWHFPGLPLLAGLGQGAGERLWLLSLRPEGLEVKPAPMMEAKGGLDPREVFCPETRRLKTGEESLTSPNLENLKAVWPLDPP
The conditions noted are these: protein: recombinant; tags: N-terminal GST; dsDNA, one strand shown. The method, boiled down: as §1

A further assay deals with T8, ETS2 (Homo sapiens, UniProt P15036 1-469).
T8 sequence: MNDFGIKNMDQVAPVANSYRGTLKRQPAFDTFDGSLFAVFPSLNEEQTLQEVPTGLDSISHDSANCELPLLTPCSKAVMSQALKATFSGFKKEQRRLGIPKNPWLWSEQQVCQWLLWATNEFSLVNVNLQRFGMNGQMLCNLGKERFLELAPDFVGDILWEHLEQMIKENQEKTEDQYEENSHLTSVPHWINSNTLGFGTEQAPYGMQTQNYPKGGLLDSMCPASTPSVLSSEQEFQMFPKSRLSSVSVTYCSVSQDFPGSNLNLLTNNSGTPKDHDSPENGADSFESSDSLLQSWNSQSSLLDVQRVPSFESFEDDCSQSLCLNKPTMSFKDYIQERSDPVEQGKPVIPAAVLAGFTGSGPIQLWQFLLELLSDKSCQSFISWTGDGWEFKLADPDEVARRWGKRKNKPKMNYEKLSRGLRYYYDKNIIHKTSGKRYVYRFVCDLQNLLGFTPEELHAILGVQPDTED
As to conditions: protein: recombinant; tags: N-terminal GST; dsDNA, one strand shown. The method, boiled down:
as §1

For a further assay, the target named is T9, SPDEF (Homo sapiens, UniProt O95238 1-335).
T9 sequence: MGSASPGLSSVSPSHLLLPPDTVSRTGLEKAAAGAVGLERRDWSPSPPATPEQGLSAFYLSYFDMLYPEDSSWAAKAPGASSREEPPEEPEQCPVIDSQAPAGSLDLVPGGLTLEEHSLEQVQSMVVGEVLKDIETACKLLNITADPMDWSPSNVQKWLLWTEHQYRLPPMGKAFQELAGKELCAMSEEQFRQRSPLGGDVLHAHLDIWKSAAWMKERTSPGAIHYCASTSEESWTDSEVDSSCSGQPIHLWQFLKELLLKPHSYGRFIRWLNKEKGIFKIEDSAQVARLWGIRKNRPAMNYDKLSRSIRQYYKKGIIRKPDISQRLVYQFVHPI
As to conditions: protein: recombinant; tags: N-terminal GST; dsDNA, one strand shown. The method, boiled down:
as §1

Another assay has as its target T10, ETV7 (Homo sapiens, UniProt Q9Y603 1-341).
T10 sequence: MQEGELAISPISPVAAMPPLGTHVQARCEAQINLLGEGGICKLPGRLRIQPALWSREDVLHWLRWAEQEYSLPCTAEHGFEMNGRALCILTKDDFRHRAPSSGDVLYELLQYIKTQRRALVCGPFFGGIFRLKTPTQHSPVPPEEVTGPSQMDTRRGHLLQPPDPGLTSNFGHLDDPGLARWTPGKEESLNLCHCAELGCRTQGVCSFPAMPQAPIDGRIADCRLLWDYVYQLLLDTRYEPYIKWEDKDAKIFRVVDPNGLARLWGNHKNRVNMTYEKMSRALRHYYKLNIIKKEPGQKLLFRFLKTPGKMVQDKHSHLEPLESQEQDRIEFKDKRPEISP
The conditions noted are these: protein: recombinant; tags: N-terminal GST; dsDNA, one strand shown. The method, boiled down: as §1

A further assay has as its target T11, ELF5 (Homo sapiens, UniProt Q9UKW6-2 1-255).
T11 sequence: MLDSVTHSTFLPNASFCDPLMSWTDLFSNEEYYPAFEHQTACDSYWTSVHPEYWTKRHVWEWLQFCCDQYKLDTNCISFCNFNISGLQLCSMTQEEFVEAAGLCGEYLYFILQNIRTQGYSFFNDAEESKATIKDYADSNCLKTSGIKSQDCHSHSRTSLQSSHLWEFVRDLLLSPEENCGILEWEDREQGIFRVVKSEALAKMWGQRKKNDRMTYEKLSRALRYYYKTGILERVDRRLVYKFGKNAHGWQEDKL
The conditions noted are these: protein: recombinant; tags: N-terminal GST; dsDNA, one strand shown. The method, boiled down: as §1

The target in the next assay is T12, ETV3 (Homo sapiens, UniProt P41162-2 1-143).
T12 sequence: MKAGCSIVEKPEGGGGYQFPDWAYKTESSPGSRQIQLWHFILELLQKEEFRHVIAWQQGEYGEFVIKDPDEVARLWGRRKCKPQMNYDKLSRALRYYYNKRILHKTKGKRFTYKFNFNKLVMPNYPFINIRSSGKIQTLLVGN
The conditions noted are these: protein: recombinant; tags: N-terminal GST; dsDNA, one strand shown. The method, boiled down: as §1

The target in another assay is ETV6 (Homo sapiens, UniProt P41212 1-452). The conditions noted are these: protein: recombinant; tags: N-terminal GST; dsDNA, one strand shown. The method, boiled down: as §1
Sequence of ETV6 (P41212 whole entry): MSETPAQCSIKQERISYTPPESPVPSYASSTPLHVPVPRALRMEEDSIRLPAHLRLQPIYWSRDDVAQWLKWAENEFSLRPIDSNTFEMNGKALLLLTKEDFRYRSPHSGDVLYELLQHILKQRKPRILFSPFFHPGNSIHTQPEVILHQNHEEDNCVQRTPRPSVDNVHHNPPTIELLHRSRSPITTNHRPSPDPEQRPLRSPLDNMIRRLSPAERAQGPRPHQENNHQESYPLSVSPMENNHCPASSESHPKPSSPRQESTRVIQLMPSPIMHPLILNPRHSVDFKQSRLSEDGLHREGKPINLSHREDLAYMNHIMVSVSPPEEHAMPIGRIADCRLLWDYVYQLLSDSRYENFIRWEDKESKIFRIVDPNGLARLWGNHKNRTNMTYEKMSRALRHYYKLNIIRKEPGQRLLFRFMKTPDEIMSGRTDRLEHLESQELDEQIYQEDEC

Sequence of ETV5 (P41161 whole entry): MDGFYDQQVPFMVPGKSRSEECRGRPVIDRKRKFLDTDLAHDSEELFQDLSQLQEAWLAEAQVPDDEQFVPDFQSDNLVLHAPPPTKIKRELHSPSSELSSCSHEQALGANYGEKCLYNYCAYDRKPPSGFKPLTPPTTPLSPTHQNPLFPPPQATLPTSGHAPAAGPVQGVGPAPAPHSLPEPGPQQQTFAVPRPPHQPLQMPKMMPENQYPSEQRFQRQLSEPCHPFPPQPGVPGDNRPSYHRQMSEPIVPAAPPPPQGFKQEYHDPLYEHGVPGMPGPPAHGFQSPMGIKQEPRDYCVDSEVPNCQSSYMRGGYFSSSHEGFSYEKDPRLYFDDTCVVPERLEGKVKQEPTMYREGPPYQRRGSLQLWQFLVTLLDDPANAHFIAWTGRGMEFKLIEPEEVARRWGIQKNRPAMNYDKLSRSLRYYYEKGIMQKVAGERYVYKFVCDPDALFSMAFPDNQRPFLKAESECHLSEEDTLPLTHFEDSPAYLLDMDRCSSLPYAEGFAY
Sequence of CRX (O43186 whole entry): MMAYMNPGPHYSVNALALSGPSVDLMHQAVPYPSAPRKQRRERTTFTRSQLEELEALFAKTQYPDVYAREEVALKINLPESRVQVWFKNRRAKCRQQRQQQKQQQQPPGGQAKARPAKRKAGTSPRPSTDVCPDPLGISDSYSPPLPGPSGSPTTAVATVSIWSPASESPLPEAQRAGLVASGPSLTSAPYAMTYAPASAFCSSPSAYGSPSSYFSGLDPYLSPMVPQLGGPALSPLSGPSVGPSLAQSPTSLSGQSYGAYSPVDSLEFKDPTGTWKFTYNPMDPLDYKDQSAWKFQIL
Sequence of ETV1 (P50549 whole entry): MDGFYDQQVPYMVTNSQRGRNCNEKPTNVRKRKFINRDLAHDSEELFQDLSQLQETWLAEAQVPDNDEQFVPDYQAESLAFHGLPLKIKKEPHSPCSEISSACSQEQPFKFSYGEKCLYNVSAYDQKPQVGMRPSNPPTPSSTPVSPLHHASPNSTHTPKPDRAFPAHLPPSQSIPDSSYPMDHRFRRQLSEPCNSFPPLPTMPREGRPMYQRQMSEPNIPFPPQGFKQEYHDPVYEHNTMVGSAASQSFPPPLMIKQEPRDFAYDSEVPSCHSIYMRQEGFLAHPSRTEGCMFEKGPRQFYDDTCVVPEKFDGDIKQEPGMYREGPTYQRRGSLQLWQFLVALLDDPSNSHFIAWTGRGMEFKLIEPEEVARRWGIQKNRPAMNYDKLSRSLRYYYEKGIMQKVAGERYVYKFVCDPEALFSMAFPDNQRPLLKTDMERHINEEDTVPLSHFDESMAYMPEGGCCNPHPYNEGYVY
Sequence of ELF4 (Q99607 whole entry): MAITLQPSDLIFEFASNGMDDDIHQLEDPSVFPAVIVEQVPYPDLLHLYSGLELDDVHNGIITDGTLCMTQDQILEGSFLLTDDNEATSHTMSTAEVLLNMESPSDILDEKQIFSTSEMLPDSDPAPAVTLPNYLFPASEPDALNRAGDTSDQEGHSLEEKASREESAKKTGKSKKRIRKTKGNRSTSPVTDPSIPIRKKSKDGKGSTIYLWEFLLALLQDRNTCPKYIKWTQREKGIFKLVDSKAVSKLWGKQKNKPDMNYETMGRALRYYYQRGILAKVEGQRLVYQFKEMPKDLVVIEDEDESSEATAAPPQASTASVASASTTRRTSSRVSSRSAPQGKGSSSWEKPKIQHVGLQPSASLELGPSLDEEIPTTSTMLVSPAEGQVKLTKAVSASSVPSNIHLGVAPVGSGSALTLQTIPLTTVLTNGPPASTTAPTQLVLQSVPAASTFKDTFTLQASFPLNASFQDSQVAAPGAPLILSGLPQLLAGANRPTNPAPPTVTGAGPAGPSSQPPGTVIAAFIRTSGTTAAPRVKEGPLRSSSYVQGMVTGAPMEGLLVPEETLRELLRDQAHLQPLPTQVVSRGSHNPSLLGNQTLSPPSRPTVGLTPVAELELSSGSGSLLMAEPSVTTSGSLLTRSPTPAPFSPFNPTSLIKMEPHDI
Sequence of HSF1 (Q00613 whole entry): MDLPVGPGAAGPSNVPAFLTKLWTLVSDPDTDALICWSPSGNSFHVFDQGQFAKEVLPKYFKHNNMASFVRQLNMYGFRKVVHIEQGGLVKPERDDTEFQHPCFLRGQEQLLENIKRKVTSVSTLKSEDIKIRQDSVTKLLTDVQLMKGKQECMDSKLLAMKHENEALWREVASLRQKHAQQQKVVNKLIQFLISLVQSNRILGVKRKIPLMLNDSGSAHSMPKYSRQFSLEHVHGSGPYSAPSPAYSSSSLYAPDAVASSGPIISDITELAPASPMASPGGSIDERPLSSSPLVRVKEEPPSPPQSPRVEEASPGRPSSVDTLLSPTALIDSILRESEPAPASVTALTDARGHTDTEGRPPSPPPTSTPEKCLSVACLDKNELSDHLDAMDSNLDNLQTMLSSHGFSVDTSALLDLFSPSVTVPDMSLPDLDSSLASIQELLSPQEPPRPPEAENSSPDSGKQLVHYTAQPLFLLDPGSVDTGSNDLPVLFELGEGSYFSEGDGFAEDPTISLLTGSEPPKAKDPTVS

Turning to AAATTT, the binding signal in the assay with FEV is 1.34 fold enrichment (6-mer frequency, TF over GST control); with ETV5 it was 1.36 fold enrichment (6-mer frequency, TF over GST control); with HSF1 it was 1.47 fold enrichment (6-mer frequency, TF over GST control); with SPIC, 1.1 fold enrichment (6-mer frequency, TF over GST control); with ELF4, 1.19 fold enrichment (6-mer frequency, TF over GST control); with ELK4, 1.22 fold enrichment (6-mer frequency, TF over GST control). The binding signal in the assay with ETV2 was 1.29 fold enrichment (6-mer frequency, TF over GST control); with ELF3, 1.43 fold enrichment (6-mer frequency, TF over GST control); in the assay with CRX, 1.24 fold enrichment (6-mer frequency, TF over GST control); in the assay with ETV1, 1.35 fold enrichment (6-mer frequency, TF over GST control); with ERF it was 1.43 fold enrichment (6-mer frequency, TF over GST control); in the assay with ETV3L, 1.4 fold enrichment (6-mer frequency, TF over GST control). Moreover, the binding signal in the assay with ETS2 is 1.35 fold enrichment (6-mer frequency, TF over GST control); in the assay with SPDEF, 1.15 fold enrichment (6-mer frequency, TF over GST control); in the assay with ETV7, 1.36 fold enrichment (6-mer frequency, TF over GST control); in the assay with ELF5, 1.43 fold enrichment (6-mer frequency, TF over GST control); with ETV3, 1.27 fold enrichment (6-mer frequency, TF over GST control); with ETV6, 1.37 fold enrichment (6-mer frequency, TF over GST control).
